From PubChem BioAssay
Hits are enriched below; roughly 4.1% of the tested compounds scored in any of these assays.
TROY signal inh: blocks TROY-dependent signaling in reporter cells | AID 1347056 | Q293 LMP1-TROYcd NF-kB luciferase reporter, 4 h | inhibition, % at 10 µM | hit rate 0.98% among 360,000;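 active = compounds whose plate-normalised and pattern-corrected inhibition of the luciferase reporter signal at the single screening dose is 50% or more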
MITF TRPM1 inh: MITF TRPM1 promoter inhibition in SK-MEL-5 cells; hit rate 0.83% among 330,000; inhibition, % at 12.5 µM; SK-MEL-5 TRPM1 promoter luciferase, 24 h;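 active = mean inhibition across replicates of 60% or more, whatever share of single replicates reaches that level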
Peg3 prom inh: reduces Peg3 promoter-driven luciferase expression in HeLa; inhibition, % at 20 µM; hit rate 1.7% among 360,000; HeLa PEG-Prom luciferase reporter, luminescence, overnight;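 active = inhibition of at least 50% at 20 µM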
TWEAK Fn14 block: TWEAK-Fn14 signaling inhibition; TWEAK-stimulated Fn14 reporter cells, luciferase luminescence, 8 h; inhibition, % at 10 µM; hit rate 2% among 360,000; in the data active = inhibition above about 50%
LMP1 NFkB inh: Epstein-Barr LMP1 NF-kappaB reporter inhibition; LMP1-induced NF-kappaB luciferase reporter cells, luminescence; inhibition, % at 12.5 µM; hit rate 0.69% among 350,000; in the data active = inhibition above about 41%
Shn3 inh set2: Schnurri-3 reporter inhibition in Clone20 osteoblasts | Clone20 osteoblast Shn3 3'UTR firefly luciferase, 24 h | inhibition, % at 12.5 µM | hit rate 0.52% among 360,000 | AID 588674;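 active = mean inhibition of at least 75% with every replicate also reaching 75%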
Each line names hits and unclear results; the compound was inactive in the other large screens.

C=C(C)[C@@H]1CC[C@]2(C(=O)O)CC[C@]3(C)C(CCC4[C@@]5(C)CC[C@H](O)C(C)(C)C5CC[C@]43C)C12 (stereo partly drawn)	Peg3 prom inh 89.5 (no result: MITF TRPM1 inh)
Oc1ccccc1N1CCN(C(=S)Nc2ccc(SC(F)F)cc2)CC1	none
CN(C(=O)/C=C/c1ccccc1)C1CCCCC1	none (no result: MITF TRPM1 inh, LMP1 NFkB inh)
COc1ccc(-c2nnc3n2N=C(C)CS3)cc1	none
CCCC(=O)Nc1c(-c2ccccc2)c(=O)c(C)nn1-c1ccc(C)cc1	none
Cc1ccc(NC(=O)CSCC(=O)NCc2cccc(C(F)(F)F)c2)cc1	none
COc1ccc2c(c1)N(C[C@H](C)CN(C)C)c1ccccc1S2	none
Cc1nc(SCC(=O)N2CCN(c3ccccc3)CC2)c2oc3ccccc3c2n1	Peg3 prom inh 56, TWEAK Fn14 block 52
CCNC(=O)CC1C(=O)N(CC)C(=S)N1NC(=O)c1cccnc1 (stereo not drawn)	LMP1 NFkB inh 74
CCOc1cc(NC(=O)CCl)c(OCC)cc1NC(=O)CCl	MITF TRPM1 inh 75.7, Peg3 prom inh 50.5
COc1ccc(C2CC(c3ccccc3)=NN2C(=O)CSc2nnnn2-c2cccc(C)c2)cc1 (stereo not drawn)	none
O=C(Nc1ccccc1C(=O)Nc1ccccn1)c1cc(F)c(F)cc1Cl	none
Cc1sc2nc(SCC(=O)Nc3ccc(Cl)c(C(=O)O)c3)[nH]c(=O)c2c1C	TWEAK Fn14 block 52.4
COc1cccc(NC(=O)Nc2ccc(Br)cn2)c1	none
CCOC(=O)c1cccc(NC(=O)COc2nsnc2N2CCOCC2)c1	none
Cc1ccc(S(=O)(=O)N2CCN(C(=O)COC(=O)COc3ccccc3C(C)C)CC2)c(C)c1	none
NC(=O)c1ccsc1NC(=O)c1ccc(S(=O)(=O)N2CCCc3ccccc32)cc1	TROY signal inh 61, TWEAK Fn14 block 92 (no result: MITF TRPM1 inh)
Cc1ccc(NC(=O)c2noc3c2CCC3)cc1C	TWEAK Fn14 block 56
O=C(c1ccccc1)c1coc2c1C(=O)c1ccccc1C2=O	TWEAK Fn14 block 68.1
CC1CCC(C(C)C)C(OC(=O)COC(=O)c2cccn2C)C1 (stereo not drawn)	none
Cc1cc(Nc2cccc([N+](=O)[O-])c2)n2c(nc3ccccc32)c1C#N	MITF TRPM1 inh 76, TWEAK Fn14 block 77, LMP1 NFkB inh 50, Shn3 inh set2 inconclusive
NC(=O)CSc1nc2cc3c(cc2c(=O)n1CCCC(=O)NCc1ccc2c(c1)OCO2)OCO3	LMP1 NFkB inh 44.9
OC[C@@H]1[C@@H](c2ccccc2)C(c2ccc(F)cc2)=NN1c1ccccc1	none
CN(C)S(=O)(=O)c1ccc(Cl)c(C(=O)NCCNC(=O)c2cc(S(=O)(=O)N(C)C)ccc2Cl)c1	LMP1 NFkB inh 71.4
CCCCN(C)CCN1C(=O)C2C(C(=O)Nc3ccc(C)cc3)C3C=CC2(O3)C1C(=O)NC1CCCCC1 (stereo not drawn)	none
CCNc1c(NC(=O)COc2ccc(Cl)cc2)c(=O)oc2ccccc12	none
CC(C)C(N)c1csc(Nc2cc(Oc3ccccc3)ncn2)n1 (stereo not drawn)	none (no result: MITF TRPM1 inh, LMP1 NFkB inh)
CCN(Cc1cccs1)C(=O)CN1C(=O)NC(c2ccccc2)(c2ccccc2)C1=O	none
CN1CCN(CC(=O)Nc2nc(-c3ccccc3)cs2)CC1	none
COC1=CC(=O)c2nc(Cl)ccc2C1=O	Peg3 prom inh 107, TWEAK Fn14 block 94, Shn3 inh set2 98 (no result: MITF TRPM1 inh, LMP1 NFkB inh)
CSC(=S)NN=C(C)c1cccc(C)n1	MITF TRPM1 inh 74.2, TWEAK Fn14 block 91.0, Shn3 inh set2 92.7
C[C@H](NC(=O)c1nc[nH]c1C(=O)NCC(=O)OCc1ccccc1)c1ccccc1	none
COC1C=CC=C(C)C(=O)NC2=CC(=O)C(N)=C(CC(C)CC(OC)C(O)C(C)C=C(C)C1OC(N)=O)C2=O (stereo not drawn)	MITF TRPM1 inh 64.9, Peg3 prom inh 64.2, TWEAK Fn14 block 70.0, LMP1 NFkB inh 72.3, Shn3 inh set2 86.9
Cc1ccc(S(=O)(=O)NN=C2CCc3ccccc32)cc1	none (no result: MITF TRPM1 inh)
CCOC(=O)C(C(=O)OCC)C(Nc1cccc(Br)c1)c1ccccc1 (stereo not drawn)	TWEAK Fn14 block 70.8
COc1ccc(OC)c(CCNC(=O)c2ccc(CS(=O)Cc3ccc(Cl)cc3)o2)c1 (stereo not drawn)	none
O=C(Nc1ccc(N2CCCCC2)cc1)c1ccccn1	TROY signal inh 87, MITF TRPM1 inh 82, Peg3 prom inh 91, TWEAK Fn14 block 100, LMP1 NFkB inh 75
